Most compounds without a hit are left out; they make up all but 4% or so of the library.
Gli-Sufu antag – Gli-Sufu pathway antagonists, primary screen, luciferase luminescence, Sufu-KO-LIGHT cells, uHTS. AID 588413, 2011. 340,000 compounds, 0.74% hits. Sufu-KO-LIGHT fibroblasts, Gli luciferase reporter luminescence. inhibition, % at 5 µM;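 active = inhibition above about 55%, limit read from the data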
Jurkat NFkB inh – inhibitors of induced NF-kB luciferase reporter, primary screen, TCR NF-kB activation inhibitor project, cell-based, luminescence, uHTS; AID 435003, 2010; 330,000 compounds, 0.53% hits; Jurkat, PMA/ionomycin-induced NF-kB luciferase reporter; inhibition, % at 4 µM; in the data active = inhibition above about 50%
697 NFkB inh – inhibitors of PMA/ionomycin-induced NF-kB reporter, 697 cells, primary screen, B-cell NF-kB inhibitor project, cell-based, luminescence, uHTS. 697 B-cell NF-kB luciferase reporter, 16 h. inhibition, % at 4 µM. 330,000 compounds, 0.33% hits; in the data active = inhibition above about 35%
Beta cell apopt – inhibitors of cytokine-induced beta cell apoptosis, primary screen, luminescence | AID 435005, 2010 | protection from apoptosis, % (no concentration beside the values) | INS-1E cytokine-induced death, ATP luminescence, 48 h; percent of positive-control rescue, neutral wells zero | 300,000 compounds, 0.8% hits;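 active = Every replicate reaches about 75%, or at least half do and their mean reaches it too, limit read from the data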;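 also: higher means more ATP so stronger rescue from cytokine killing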
Mdm2-MdmX inh – inhibitors of human Mdm2-MdmX association, primary screen, cell-based, luminescence, split luciferase, SaOS-2, uHTS | Protein Mdm4 (Homo sapiens) + E3 ubiquitin-protein ligase Mdm2 (Homo sapiens), … | SaOS-2 split-luciferase Mdm2/MdmX complementation | inhibition, % at 8 µM | 330,000 compounds, 3% hits;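 active = inhibition of at least 50% at 8 µM in the primary screen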
Mdm2-MdmX conf – Mdm2-MdmX complex disruptors, retested hits, confirmation, luminescence, single concentration; 10,000 compounds, 55% hits; shares compounds with Mdm2-MdmX inh; AID 489028, 2010; Mdm2-MdmX binding, luminescent assay; inhibition, % at 8 µM; in the data active = inhibition above about 40%
Full FLuc ctr – full-length luciferase signal inhibition, confirmation, counter-screen for Mdm2/MdmX interaction inhibitor project, cell-based, single concentration, SaOS-2 | shares compounds with Mdm2-MdmX inh | inhibition, % at 8 µM | 6,200 compounds, 77% hits | SaOS-2 full-length luciferase counterscreen, luminescence | AID 504607, 2011;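 active = mean inhibition at 8 µM reaching about 37%, which flags the compound as non-specific, limit read from the data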;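 also: p53-null SaOS-2 cells with luciferase driven by a doxycycline-inducible promoter; compound on cells about two nights before reading with doxycycline added after day one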
Large screens that a line does not name were inactive (follow-up assays come after a bar, where shown).

CCCCN(CCCC)CCNC(=O)c1cn(C)c2ccc(S(=O)(=O)N3CCCC3)cc2c1=O	none (no result: Gli-Sufu antag)
Cc1nn(Cc2c(F)c(F)c(F)c(F)c2F)c(C)c1NC(=O)c1ccc(COc2ccc(Cl)cc2Cl)o1	none
CCC1(C)NC(=O)N(CC(=O)NCC(=O)Nc2c(C)cc(C)cc2C)C1=O (centres undefined)	none
COC(=O)C1=C(C)N(Cc2ccccc2)C(=NCCCCO)N[C@H]1c1ccccc1	none
CCc1ccc(-c2nc(CN3CCC(C(=O)N4CCN(c5ccccn5)CC4)CC3)c(C)o2)cc1	none
COc1ccc(C)cc1NC(=O)C1CCCN(S(=O)(=O)c2ccc3c(c2)CCCN3C(C)=O)C1 (centres undefined)	none
O=C(N/N=C/c1cn(-c2ccccc2)nc1-c1cc2ccccc2o1)c1cccnc1	none
CC(C)CC(NC(=O)CC12CC3CC(CC(C3)C1)C2)C(=O)NC1=NCCS1 (centres undefined)	none
COc1ccc(-c2cn[nH]c2-c2ccc(OCc3ccccc3)cc2O)cc1	Mdm2-MdmX inh 78.2 | Mdm2-MdmX conf 76.9 | Full FLuc ctr 54.9
CCC1CCc2c(sc3nc(SCC(=O)NCc4ccco4)n(-c4ccccc4)c(=O)c23)C1 (centres undefined)	Mdm2-MdmX inh 55 | Mdm2-MdmX conf inactive
COc1cc(N/N=C(\C)c2ccc(O)c(C)c2)nc(-c2ccccc2)n1	Mdm2-MdmX inh 87 | Mdm2-MdmX conf 66 | Full FLuc ctr 112
CC(=O)NCCc1nc2cc(NC(=O)COc3cccc(C)c3)ccc2n1C	none
CC(C)S(=O)(=O)c1csc(NC(=O)Nc2cc(Cl)ccc2Cl)c1Cl	Mdm2-MdmX inh 62 | Mdm2-MdmX conf inactive | Full FLuc ctr 93
Cc1cccc2sc(NNC(=O)c3ccc(S(=O)(=O)N4CCc5ccccc5C4)cc3)nc12	Beta cell apopt 91.8, Mdm2-MdmX inh 82.5 | Mdm2-MdmX conf 82.1 | Full FLuc ctr 76.0
O=C(CC1C[C@H](C(=O)N2CCCCC2)[C@@]2(CCc3ccccc3)c3[nH]c4ccccc4c3CCN2C1=O)NCCCn1ccnc1 (some centres undefined)	none
O=C(COc1ccccc1-c1ccccc1)NNC(=O)NC1CCCCC1	none
Cc1ccc(NC(=O)CN(C)C(=O)c2ccccc2Cc2ccccc2)cc1	none (no result: Beta cell apopt)
O=C(/C=C/c1ccccc1Cl)c1ccc(O)cc1	Mdm2-MdmX inh 55 | Mdm2-MdmX conf inactive
CCN(C(=O)COc1ccc(C(C)=O)cc1)c1cccc2ccccc12	none
O=C(N/N=C1\CC(c2ccccc2)Oc2ccccc21)c1cccnc1 (centres undefined)	Mdm2-MdmX inh 52 | Mdm2-MdmX conf inactive
COc1ccccc1NS(=O)(=O)c1ccc(-c2cnc(C3CC3)o2)cc1	Mdm2-MdmX inh 69.8 | Mdm2-MdmX conf 63.9 | Full FLuc ctr 80.5
CC(C)(C)C(=O)O/N=C(\N)c1c(Cl)cccc1Cl	Mdm2-MdmX inh 54 | Mdm2-MdmX conf inactive
Cc1cc(NC(=O)CCC(=O)N(Cc2cccnc2)C(C(=O)NC(C)(C)C)c2ccccc2Cl)no1 (centres undefined)	none
Cc1ccc(C)c2sc(NC(=O)c3nc4ccccc4s3)nc12	Mdm2-MdmX inh 57.6 | Mdm2-MdmX conf inactive
CCOC(=O)c1ccc(-n2cc(C(=O)c3cccnc3)nn2)cc1	none (no result: Jurkat NFkB inh, 697 NFkB inh, Mdm2-MdmX inh)
O=C(CN1c2ccccc2Sc2ccccc21)N/N=C/c1ccc(Cl)cc1	Mdm2-MdmX inh 71 | Mdm2-MdmX conf inactive
Nc1nc(=O)n(C2CCCCO2)cc1Br (centres undefined)	none (no result: Jurkat NFkB inh, 697 NFkB inh, Beta cell apopt, Mdm2-MdmX inh)
CCn1c2ccccc2c2cc(NC(=O)COc3ccc(OC)cc3)ccc21	none
COC(=O)C1=C(C)N(Cc2ccccc2)C(=O)N[C@H]1c1cccc(C(F)(F)F)c1	none
